High-throughput results deposited in PubChem BioAssay by several laboratories.
Only some compounds are listed: those with a hit (about 22% of all), similar ones and a draw of the others.
CYP2C19 activ = cytochrome P450 2C19 (human) activation; P33261; recombinant CYP2C19, luciferin-H EGE luminescence; active compounds read high; 0 = fully inhibited enzyme, 1 = untreated enzyme; activation factor at 5 µM; 96,000 tested, under 10 active; AID 1025;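 active = activation factor of at least 2 at 5 µM in the primary screen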;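 also: 0 = wells with 2.5 mM tranylcypromine and 1 = vehicle-only wells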
Target sequence (P33261 whole entry, looked up): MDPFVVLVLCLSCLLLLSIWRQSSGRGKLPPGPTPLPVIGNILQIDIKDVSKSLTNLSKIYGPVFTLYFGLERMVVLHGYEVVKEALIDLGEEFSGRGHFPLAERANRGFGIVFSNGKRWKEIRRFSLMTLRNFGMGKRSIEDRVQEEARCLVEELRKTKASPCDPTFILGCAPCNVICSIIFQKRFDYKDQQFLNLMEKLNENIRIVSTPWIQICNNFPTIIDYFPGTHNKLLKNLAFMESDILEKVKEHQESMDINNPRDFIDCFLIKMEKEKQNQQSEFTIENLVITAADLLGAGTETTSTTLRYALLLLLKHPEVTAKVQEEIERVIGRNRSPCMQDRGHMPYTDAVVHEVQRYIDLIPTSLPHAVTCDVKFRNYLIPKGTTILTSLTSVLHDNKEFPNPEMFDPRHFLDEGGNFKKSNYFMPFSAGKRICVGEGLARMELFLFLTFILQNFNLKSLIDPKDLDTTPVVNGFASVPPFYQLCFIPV
CYP2C9 activ = increases human cytochrome P450 2C9 activity. activation factor at 5 µM. recombinant CYP2C9, luciferin-H conversion, luminescence; active compounds read high; factor 1 = untreated enzyme, 0 = blocked. AID 1024. actives 1.4% (n = 96,000). P11712;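 active = activation factor of 2 or more for CYP2C9 at a 5 µM dose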;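 also: 0 = sulfaphenazole-blocked wells and 1 = vehicle-only wells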
CYP2C19 inhib = inhibitors of human CYP2C19; CYP2C19 Supersomes, luciferin-H EGE luminescence, 30 min; inhibition, % at 5 µM; actives 21% (n = 96,000); AID 778;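 active = CYP2C19 inhibition above a set limit at 5 µM in the primary screen, cut at about 50% in these data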;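 also: plate controls were negative control wells for no effect and 2.5 mM tranylcypromine positive control for full effect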
CYP2C9 inh = human CYP2C9 inhibition; CYP2C9 Supersomes, luciferin-H conversion, luminescence; inhibition, % at 5 µM; actives 20% (n = 96,000); AID 777;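 active = blocking of liver enzyme CYP2C9 beyond about 50% at 5 µM, limit read from the data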
Measles CPE = protection of cells from measles virus | Measles virus-infected cells, CPE protection, absorbance | protection (pct of control), % at 4 µM | actives 1.5% (n = 140,000) | AID 841; in the data active = protection mostly above about 24%, no sharp cut-off; inactive = mostly below about 26%
An asterisk follows results filed as active; nt = no result given.

SMILES | CYP2C19 activ | CYP2C9 activ | CYP2C19 inhib | CYP2C9 inh | Measles CPE
O=C1CC(N2CCN(C/C=C/c3ccccc3)CC2)C(=O)N1Cc1cccs1 (stereo unspecified) | 0.4 | 0.6 | 55* | 36 | 16
CCCCN(CC)c1nc(N)c(C#N)c(CC#N)c1C#N | 0.4 | 0.1 | 64* | 85* | 15
CN1CCCN(Cc2ccccc2C(F)(F)F)CC1 | 1 | 0.6 | 2 | 44 | 12
COc1ccc(N2CCN(Cc3nc4c(c(=O)n(C)c(=O)n4C)n3CCc3ccccc3)CC2)cc1 | nt | nt | nt | nt | 18
Cc1nc2ccc3nc(NC(=O)C4COc5ccccc5O4)sc3c2s1 (stereo unspecified) | 1 | 0.3 | -5 | 68* | 6
Cc1cc(NC(=O)CCNS(=O)(=O)c2cc(Br)cnc2N)ccc1Br | 0.7 | 0.6 | 30 | 41 | 32
COCCNC(=O)c1c[nH]c2ccc(S(=O)(=O)N3CCC4(CC3)OCCO4)cc2c1=O | 0.9 | 0.8 | 12 | 20 | 16
O=C(CSc1nnc(-c2cccnc2)o1)OC1CCCCC1 | 1 | 1.2 | -5 | -19 | 4
CC1CCCCC1NC(=O)c1cn(C)c2ccc(S(=O)(=O)N3CCCC3)cc2c1=O (stereo unspecified) | 1 | 0.6 | -2 | 39 | 21
Cc1c(NC(=O)c2cccs2)cccc1C(=O)O | 0.9 | 0.8 | 6 | 24 | 18
CCc1[nH]nc2c1C1(C(=O)N(Cc3ccccc3)c3ccccc31)C(C#N)=C(N)O2 (stereo unspecified) | 0.1 | 0.1 | 85* | 88* | 10
COC(=O)c1cc(Br)c(=O)n(CCC2=CCCCC2)c1 | 0 | 0.2 | 96* | 85* | 2
C=CCOn1c(=O)c(-c2cccs2)[n+]([O-])c2ccccc21 | 0.4 | 0.3 | 57* | 68* | 14
CCCC(=O)Nc1nc2ccc(S(=O)(=O)N3CCCCC3)cc2s1 | nt | nt | nt | nt | 5
Cc1nc2ccccc2c(=O)n1NC(=O)c1ccccc1Cl | 1 | 0.6 | -2 | 44 | 12
NS(=O)(=O)c1ccc(CCNc2nc(CN3CCOCC3)nc3sc4c(c23)CCC4)cc1 | 1 | 0.7 | -4 | 34 | nt
CCCCNCc1cc(Br)c(OCc2cccs2)c(OC)c1 | 0.4 | 1.1 | 65* | -5 | 4
O=C(OC1CCN(c2ncc(C(F)(F)F)cc2Cl)CC1)c1ccc(Cl)cc1 | 1 | 0.8 | -4 | 19 | 4
Cc1ccc(NC(=O)NC(=O)CSc2nnnn2C)c(C)c1 | 0.8 | 1.1 | 16 | -14 | 2
O=C(Nc1nc(-c2ccc(S(=O)(=O)N3CCCCCC3)cc2)cs1)c1ccccc1 | 0.8 | 0.3 | 24 | 72* | 7
CCC(CO)NC(=O)c1cccc(S(=O)(=O)N2c3ccccc3CC2C)c1 (stereo unspecified) | 0.3 | 0.9 | 73* | 14 | 17
COc1ccccc1N1CCN(C(CNS(=O)(=O)c2cccs2)c2cccnc2)CC1 (stereo unspecified) | 0.4 | 0.9 | 57* | 14 | 6
CC(C)C(=O)N1CCN(c2c(Cl)cccc2[N+](=O)[O-])CC1 | 0.6 | 0.8 | 39 | 21 | 11
CC(C)CC(=O)O/N=C1\C(=O)N(c2ccccc2)c2ccccc21 | 0.9 | 0.8 | 11 | 17 | 1
O=C(O)c1sc2cc(C(F)(F)F)cnc2c1-c1ccccc1 | 1 | 1.1 | -3 | -10 | 15
SMILES | CYP2C19 activ | CYP2C9 activ | CYP2C19 inhib | CYP2C9 inh | Measles CPE
O=C(C(Cc1ccccc1)n1cccc1)N1CCc2ccccc21 (stereo unspecified) | 0.9 | 0.8 | 7 | 19 | 22
COc1ccccc1CNc1cc(CSc2ccc(Cl)cc2)nc(C)n1 | 0.1 | 0.1 | 91* | 94* | 0
O=C(NCCC1=CCCCC1)c1ccc2c(=O)n3c(nc2c1)CCCCC3 | 0.3 | 0.1 | 75* | 94* | 31
O=C(c1ccc(S(=O)(=O)Nc2ccccc2)cc1)N1CCOCC1 | 0.8 | 0.9 | 19 | 8 | 2
CCCC(C)NCC(=O)Nc1ccccc1-c1ccccc1 (stereo unspecified) | 0.4 | 0.6 | 65* | 41 | 2
CCOc1cc(/C=C2/SC(=O)N(CC(=O)N3CCc4ccccc4C3)C2=O)ccc1OCC(=O)O | 1 | 1 | 1 | 3 | 10
COc1ccccc1CN1CCSCC1 | 0.8 | 0.9 | 18 | 6 | 7
CCCCOc1ccc(NC(=O)CSc2cccc3cccnc23)cc1 | nt | nt | nt | nt | 17
CN(C(=O)Nc1ccc(Cl)cc1)c1c2c(nn1C)CCCC2 | 0.6 | 0.7 | 42 | 27 | 6
COC(=O)C1=C(C)N(c2ccc(F)cc2)C(=O)C1 | 0.4 | 1 | 60* | 3 | 0
COc1ccc(C2N(S(=O)(=O)c3ccc(C)cc3)CCN2S(=O)(=O)c2ccc(C)cc2)cc1 | 0 | 0.1 | 96* | 90* | 2
Cc1cccc(-n2nnnc2SCC(=O)c2cc(C)n(CC3CCCO3)c2C)c1 (stereo unspecified) | 0.1 | 1.6 | 90* | -63 | 48
CCOc1ccc(OCc2ccc(C(=O)N3CCCC3)o2)cc1 | 0.6 | 0.4 | 39 | 57* | 1
CCc1nnc(NC(=O)CSc2nnc(-c3ccccc3OC)n2-c2ccc(C)cc2)s1 | 0.2 | 0.3 | 77* | 72* | 8
CCOC(=O)C1=C(c2ccccc2)OC(N)=C(C#N)C1C(C)C (stereo unspecified) | 0.7 | 0.9 | 32 | 10 | 15
Cc1ccc(CN2C(=O)CCC2C(=O)NCCN2CCOCC2)cc1 (stereo unspecified) | 0.8 | 1 | 19 | 4 | 4
COc1ccc(CC(=O)Nc2ccc(S(=O)(=O)Nc3cc(C)on3)cc2)cc1OC | 1 | 1 | 3 | 4 | 7
CCCc1cc(C(=O)NNC(=S)NCC)c2ccccc2n1 | nt | nt | nt | nt | 23
COc1ccc(CNC(=O)CSc2nnnn2Cc2ccccc2)cc1 | 0.2 | 0.3 | 79* | 73* | 5
COc1ccccc1-c1cc(C(=O)N2CCc3ccccc3C2)c2ccccc2n1 | 0.5 | 0.4 | 48 | 64* | nt
Cc1ccc(NC(=O)CS(=O)(=O)c2c[nH]c3ccccc23)c(C)c1 | 0.3 | 1.4 | 75* | -38 | 10
O=C(Nc1ccccc1)O/N=C(\c1ccccc1)c1ccccn1 | 0.8 | 0.4 | 24 | 61* | 4
CCCCOC(=O)CSC1=C(C#N)C(c2ccccc2OC)C(C#N)C(=O)N1 (stereo unspecified) | 0.4 | 0.5 | 64* | 55* | 4
CCCC(=O)NC(=S)Nc1ccc(Cl)cn1 | 0.6 | 0.7 | 43 | 27 | 8
O=C(C1CCCO1)N1CCN(C(=S)Nc2ccccc2F)CC1 (stereo unspecified) | nt | nt | nt | nt | 6
SMILES | CYP2C19 activ | CYP2C9 activ | CYP2C19 inhib | CYP2C9 inh | Measles CPE
N#C/C(=N\Nc1ccc(Cl)cc1)C(=O)c1ccccc1 | 0.3 | 0.9 | 69* | 7 | 25
Cc1nnc(-c2cnn(C)c2N)n1Cc1ccccc1F | 1 | 0.9 | 4 | 10 | 7
Cc1ccc(Cl)cc1N1CCN(C(=O)Cc2cn(C)c3ccccc23)CC1 | 0.5 | 1.3 | 53* | -26 | 14
O=C(Nc1ccc2c(c1)OCCO2)C1CCCN(S(=O)(=O)c2cnc[nH]2)C1 (stereo unspecified) | 0.9 | 0.4 | 14 | 62* | 11
Cc1ccc(NC(=O)c2ccccc2Cl)c(Cl)c1 | 0.9 | 2.2* | 8 | -120 | 5
COc1cccc(C2C(C(=O)c3cccs3)=C(O)C(=O)N2CCCn2ccnc2)c1OC (stereo unspecified) | 0.2 | 0.1 | 77* | 89* | nt
